Source: PubChem
Polio RdRp inh: poliovirus RNA polymerase inhibition; poliovirus polymerase elongation, fluorescence polarization; active compounds read low; hit rate 0.66% among 150,000; P03300; % elongation, % (compound at 16.7 µg/mL); in the data active means % elongation below about 90%
MenB inh: inhibitors of Mycobacterium tuberculosis MenB enzyme; inhibition, % (no concentration beside the values); hit rate 0.43% among 100,000; MenB enzyme assay, absorbance read-out; in the data active means inhibition above about 21%, passing the limit was not always enough
Mtb MbtI inh: inhibitors of Mycobacterium tuberculosis siderophore enzyme MbtI | purified MbtI enzyme, fluorescence intensity read-out | inhibition, % (test concentration not listed) | hit rate 0.89% among 100,000; in the data active means inhibition mostly above about 56%, no sharp cut-off; inactive means mostly below about 77%
Target sequence (P9WFX0 whole entry, looked up): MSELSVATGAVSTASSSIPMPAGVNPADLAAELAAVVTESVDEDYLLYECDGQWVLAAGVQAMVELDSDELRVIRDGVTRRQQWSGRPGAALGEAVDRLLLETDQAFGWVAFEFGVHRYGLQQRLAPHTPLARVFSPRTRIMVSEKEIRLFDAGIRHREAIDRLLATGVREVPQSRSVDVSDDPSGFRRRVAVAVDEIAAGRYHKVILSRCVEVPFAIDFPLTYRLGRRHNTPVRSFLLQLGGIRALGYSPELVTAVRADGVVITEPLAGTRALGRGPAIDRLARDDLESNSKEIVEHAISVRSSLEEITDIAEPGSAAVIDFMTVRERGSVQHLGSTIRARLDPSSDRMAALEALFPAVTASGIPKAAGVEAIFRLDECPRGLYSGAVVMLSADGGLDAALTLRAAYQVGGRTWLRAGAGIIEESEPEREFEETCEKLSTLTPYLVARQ
Hits are given with their value; . = inactive; / = not tested or not shown; ! = repeats disagree. This is a sample that favours compounds with a hit; in the whole collection about 1.4% have one here.

SMILES | Polio RdRp inh | MenB inh | Mtb MbtI inh
Cc1nn(C2CCS(=O)(=O)C2)c(Cl)c1/C=C/C(=O)OCc1csc(-c2ccccc2)n1 (centres undefined) | / | . | .
CCOC(=O)c1nn(-c2ccc(OC)cc2)c(=O)c(C#N)c1C | / | / | .
CCC(C)CCCNc1n[nH]c(=S)s1 (centres undefined) | . | . | 98
CCn1c(COc2cccc(C)c2)nnc1SCC(=O)N1C(C)CCCC1C (centres undefined) | . | 39 | .
c1csc(CNC2CCCC2)c1 | . | . | .
C(=N\C(/N=C/c1cccs1)c1cccs1)/c1cccs1 | . | . | .
Cc1ccccc1CN1C(=O)C(O)(CC(=O)/C=C\c2ccccc2)c2ccccc21 (centres undefined) | . | . | .
COc1ccc(S(=O)(=O)N2CCN(Cc3cccc(F)c3)CC2)c(OC)c1 | . | . | .
CCOC(=O)C1CCC(CNC(=O)Nc2ccc3nc(N4CCN(C)CC4)cc(C)c3c2)CC1 (centres undefined) | . | . | .
COC(=O)C1C(=O)C(C(=O)c2ccccc2)C(=O)CC1(C)C (centres undefined) | . | . | .
CCOC(=O)c1nn(-c2ccc(OC)cc2)c(=O)c2c(N)scc12 | . | . | 54.5
CCN1CCCC1CNc1cc(C)c2ccc(C)cc2n1 (centres undefined) | 88 | . | .
CCC(=O)n1nc(-c2ccco2)nc1SCc1ccccc1 | . | . | .
CCOC(=O)c1sc2nc(NC(=O)Cc3ccccc3)sc2c1C | . | . | .
COc1ccc2nc(SCC(=O)N3CCCCC3)c(C#N)cc2c1 | . | . | .
O=C1N=c2ccccc2=C1c1sc(N2CCCCC2)nc1O | 58.0 | . | .
O=C(CN1C(=O)CCC1=O)Nc1nc2ccccc2s1 | . | . | .
CCOC(=O)c1nnn(-c2nonc2-n2cccc2)c1C | . | . | .
N#CSC1CC(=O)N(c2ccc(F)cc2)C1=O (centres undefined) | . | . | 99
O=C(C1CN(Cc2nc(-c3ccc(Cl)cc3)no2)c2ccccc2O1)N1CCOCC1 (centres undefined) | . | . | .
COc1ccc(-c2cc(C(=O)Nc3sc4c(c3C(N)=O)CCC(C)C4)no2)cc1 (centres undefined) | . | / | /
CCSc1nc2ccccc2n1CC(=O)NCc1ccc(OC)cc1 | . | / | .
O=C(CSC(=O)c1ccccc1)Nc1ccc(C(F)(F)F)cc1 | . | / | .
COc1ccc(CNc2nccs2)cc1OC | . | 29 | .
O=C1NC(=O)C(CC(=O)N2CCCCC2)N1 (centres undefined) | . | . | .
SMILES | Polio RdRp inh | MenB inh | Mtb MbtI inh
COc1ccc(OC)c(N=C2SCCCN2C(=O)c2cc(=O)[nH]c3ccccc23)c1 | . | . | .
COc1cccc(N2C(=O)CN=C2Nc2nc(C)cc(C)n2)c1 | . | . | /
O=C(Nc1nncs1)C1CCCCC1 | . | . | /
COC(=O)c1cnn(C(=O)c2ccccc2)c1NC(=S)Nc1ccc(C)cc1C | . | . | .
CCN=c1scc(C)n1/N=C/c1ccc2c(c1)OCCO2 | . | . | .
CCN(CC)Cc1cccn1-c1nnc(N2CCCCCC2)s1 | . | . | .
Cc1ccc(C2=NNC(c3cccc(C)n3)S2)cc1 (centres undefined) | . | . | .
Cc1nnc(SCC(=O)Nc2cc(C(F)(F)F)ccc2N2CCOCC2)n1C1CC1 | . | . | .
Cc1ccc2ncc(-c3ccc4c(N)c(C)ccc4n3)cc2c1 | 17 | . | /
CCNC(=O)CCOc1cccc(C)c1 | 52 | . | .
CC(Sc1ccc(Cl)cc1)C(=O)NN=C1CCN(C)CC1 (centres undefined) | . | . | .
CCOC(=O)c1nnn(-c2nn3nnnc3c3ccccc23)c1C | . | 32 | .
O=C(O)c1ccc(C2SCC(=O)N2NS(=O)(=O)c2ccc(F)cc2)cc1 (centres undefined) | . | . | /
COCCNC(=O)c1cc(-c2ccccc2F)no1 | . | . | .
O=C1CCCC(O)=C1N=Nc1ccc(C(=O)O)cc1 | 76 | . | .
CC1=NN(c2ccccc2)C(=S)/C1=C\N1CCCCC1 | . | . | 98
CC(C)C(=O)Nc1nnc(-c2ccccc2)s1 | 87 | . | /
CC(C)c1ccc(N2C(=O)Cc3c2nc(N)c2c(N)nc(N4CCCC4)c(C#N)c32)cc1 | . | . | .
CCCn1c(=S)[nH]c2ccccc21 | . | . | 86!
O=C1Nc2ccccc2C(=O)C1(O)O | . | 43 | .
CCOC(=O)c1c(-c2cccs2)csc1NC(=O)COC(=O)c1cc2c(s1)CCC2 | . | . | .
CCCc1ccc(OC(C)C(=O)Nc2sc3c(c2C(=O)OC)CCCCC3)cc1 (centres undefined) | 86 | / | /
Cc1ccc2c(c1Br)C(=C(C#N)C#N)C(=O)N2 | 84.0 | . | .
Brc1ccccc1C=Nc1cccc2cnccc12 | 81 | / | .
Cn1c(=O)[nH]c2c(nc(-c3ccccc3)n2C)c1=O | . | . | /
SMILES | Polio RdRp inh | MenB inh | Mtb MbtI inh
COc1ccc(-c2c(-c3ccccc3)oc3ncnc(C)c23)cc1 | / | / | .
CC1=CC(=O)C(N(C)c2ccccc2)=CC1=O | . | / | 85
O=C1NC(=O)N(Cc2ccco2)C(=O)/C1=C\c1ccco1 | . | . | .
CCOC(=O)CC1C(=O)NCCN1Cc1ccc(Cl)c(F)c1 (centres undefined) | . | . | .
S=c1[nH]c2ccccc2n1-c1ccccc1 | 78 | . | 92
CC1=NN(c2ccccc2)C(=O)/C1=C\c1ccc(N)cc1 | . | . | .
Cn1nnnc1SC1CCCCN(C(=O)c2ccc(F)cc2)C1=O (centres undefined) | . | . | .
COc1ccc(Nc2ncc(C)s2)cc1 | . | . | .
CCS(=O)(=O)c1ccc2oc(SCC(=O)NCc3ccccc3)nc2c1 | . | . | .
CCCNc1ncccc1C(N)=O | . | 35 | .
Cc1csc(=Nc2ccccc2F)n1/N=C/c1ccncc1 | 83 | . | .
CCCCNC(=O)Sc1ccc2ccccc2c1 | 84 | . | .
CCN(c1ccccc1)S(=O)(=O)c1ccc(Cl)cc1 | . | . | .
COC(=O)c1c(C)[nH]c(C(=O)C(C)N2CCN(c3ccc(O)cc3)CC2)c1C (centres undefined) | . | . | .
COC(=O)c1c(NC(=O)COc2ccc(Cl)cc2C)sc2c1CCCCC2 | 85 | / | /
CSc1scc2c1C(=O)/C(=C/N(C)C)CC2 | 63 | . | .
CCOC(=O)N/N=C\c1cn(C)c2ccccc12 | . | . | .
O=C1/C(=C/c2cc3ccccc3o2)CC/C1=C\c1cc2ccccc2o1 | . | . | .
CC1CS/C(=C(/C(=O)O)C(=O)/C=C/c2cccc(O)c2)S1 (centres undefined) | . | . | /
CC(=O)N1CCc2cc(N=Nc3c(N)[nH]n(-c4ccccc4)c3=O)ccc21 | . | . | .
O=C(CCn1c(=O)oc2ccccc21)Sc1ccc(Cl)cc1Cl | 87 | . | 70
